Measured values: PubChem BioAssay (NCATS)
Records with an inconclusive call do not appear. Entries that show only a call come without a potency. The source holds several records for some structures; these can differ, active in one and inactive in another. Calls of active or inactive are those of the source. Unless noted, calls follow the shape of the dose curve; as a rule, active = well fitted curve in the direction sought with a large enough effect; inconclusive = small, poorly fitted or top-dose-only effect, or another doubt; inactive = no such curve, though single readings can be large; an effect the other way counts as inactive or inconclusive.

Tests used:
[1] = target: Beta-2 adrenergic receptor (Homo sapiens) (UniProt P07550); assay: qHTS validation assay of beta-arrestin-biased ligands of beta2-adrenergic receptor (AID 485366)
In short: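 Tango cells expressing recombinant beta2-AR and beta-arrestin with tTA-driven luciferase, in DMEM with 1% FBS. Compounds were titrated up to 46 microM for 18 hr at 37 degrees C. Luminescence was read 15 min after substrate; curves were fitted and class-assigned.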

[2] = target: ATP-dependent 6-phosphofructokinase (Trypanosoma brucei brucei) (UniProt O15648); assay: qHTS Validation Assay to Find Inhibitors of T. brucei phosphofructokinase (AID 485368)
In short: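 Activity was read as ADP production by luminescence (ADP-Glo) after 45 min at room temperature. The enzyme was 1.25nM PFK in 0.1M TEA pH 8.0 with 0.5 mM F6P, 0.1mM ATP and 5 mM MgCl2. Compounds were titrated up to 57 uM and % activity normalized to no-enzyme and full-enzyme controls.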

[3] = Quantitative high throughput screen for delayed death inhibitors of the malarial parasite plastid, 96 hour incubation (AID 488745); also: nearly all actives have a fitted effect of over 70% in size; also: potency is read from the fitted curve at half-maximal effect
In short: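 Luciferase-expressing P. falciparum in erythrocytes (2% hematocrit, 0.1% parasitemia) incubated with compound for 96 h at 37 C, 5% CO2, in RPMI 1640 with 0.5% Albumax. Growth inhibition read as decreased luminescence.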

[4] = Quantitative high throughput screen for delayed death inhibitors of the malarial parasite plastid, 48 hour incubation (AID 488752); also: nearly all actives have a fitted effect of over 65% in size; also: potency is read from the fitted curve at half-maximal effect
In short: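 Erythrocytes infected with firefly luciferase-expressing P. falciparum (2% hematocrit, 0.1% parasitemia) cultured with compound for 48 h at 37 C, 5% CO2, in RPMI 1640/0.5% Albumax. Growth inhibition read as loss of luminescence.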

[5] = target: Thioredoxin reductase 1, cytoplasmic (Rattus norvegicus) (UniProt O89049); assay: qHTS Assay for Substrates of Mammalian Selenoprotein Thioredoxin Reductase 1 (TrxR1) (AID 488772);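 also: NADPH fluorescence in the first read after selenite addition and not the 8 min delta; series mostly up to about 57 µM; a drop in NADPH fluorescence below the no-compound background marks a TrxR1 substrate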
In short: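 Quantitative HTS in Tris-HCl buffer at pH 7.5 with EDTA and Tween-20, using rat TrxR1, 400 uM NADPH and 400 uM selenite (final). A fall in initial NADPH fluorescence relative to background marked substrate behaviour.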

[6] = target: Flap endonuclease 1 (Homo sapiens) (UniProt P39748); assay: qHTS Validation Assay for the Inhibitors of Human Flap endonuclease 1 (FEN1) (AID 488816)
In short: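 FEN1, dispensed as a 10 nM reagent, was preincubated with pin-transferred compounds for 15 min at room temperature before substrate was added (50 nM final). Plates were read at 0 and 15 min, and a four-parameter Hill equation was fitted to the concentration-response data.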

[7] = target: M-phase phosphoprotein 8 (Homo sapiens) (UniProt Q99549); assay: qHTS Validation Assay for Inhibitors for MPP8 Chromodomain Interactions with Methylated Histone Tails (AID 488949); also: nearly all actives have a fitted effect of over 55% in size; also: potency is read from the fitted curve at half-maximal effect
In short: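 AlphaScreen read-out: streptavidin donor and nickel chelate acceptor beads (final 10 ug/mL), 30 min in the dark at RT. Complex of 50 nM MPP8 and 50 nM b-H3(1-18)K9me3 peptide had been exposed to compounds for 30 min beforehand.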

[8] = target: Chromobox protein homolog 1 (Homo sapiens) (UniProt P83916); assay: qHTS Validation Assay for Inhibitors of HP1-beta Chromodomain Interactions with Methylated Histone Tails (AID 488953); also: nearly all actives have a fitted effect of over 50% in size; also: potency is read from the fitted curve at half-maximal effect
In short: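 HP1-beta (50 nM) preformed 30 min with biotinylated H3(1-18)K9me3 peptide (50 nM) in PBS pH 7.4, 0.01% Tween-20. Compounds added for 30 min at room temperature. Complex disruption read by AlphaScreen with streptavidin donor/nickel chelate acceptor beads (10 ug/mL each).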

[9] = target: Methanococcus maripaludis chaperonin (MmCpn) (UniProt Q6LX38); assay: High-Throughput Screening for Modulators of Cytosolic Chaperonin Activity: MmCpn Primary Screen (AID 488978);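 also: 50 nM MmCpn enzyme hydrolysing 30 µM ATP at 37 °C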
In short: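 ADP formation read by HTRF Transcreener, 665/590 nm emission after 320 nm excitation. Enzyme: archaeal chaperonin at 50 nM final; substrate ATP 30 uM final; 10 min, 37C, after 5 min compound preincubation at RT.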

[10] = target: Transient receptor potential cation channel subfamily V member 1 (Homo sapiens) (UniProt Q8NER1); assay: HTS Assay for Compounds that Act as Enhancers of the Vanilloid Receptor 1 (AID 488979)
In short: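 TRPV1-expressing cells loaded with Fluo-8 calcium dye; compounds added and calcium influx read kinetically for 3 min (agonist phase), then capsaicin at EC20 added and read 2 min more for enhancement. Fluorescence ex 480/em 520 nm.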

[11] = target: D(1A) dopamine receptor (Homo sapiens) (UniProt P21728); assay: HTS Assay for Allosteric Agonists of the Human D1 Dopamine Receptor: Primary Screen for Potentiators (AID 488982)
In short: (§1)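 Tetracycline-induced HEK293 T-REx cells force-coupled to calcium signalling were incubated overnight at 30 C and dye-loaded at room temperature. Calcium flux over 180 s after compound addition flagged agonists; a further 180 s read after EC20 dopamine flagged potentiators.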

[12] = Validation screen for small molecules that induce genotoxicity in human embryonic kidney (HEK293T) cells expressing luciferase-tagged ELG1 (AID 493106)
In short: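 HEK293T cells expressing luciferase-tagged ELG1, 2,000 cells/well, exposed to compound 16 hr at 37 °C, 5% CO2. Luciferase read after ONE-Glo, 30 min at room temperature; increased signal indicates genetic stress.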

[13] = target: Thyrotropin-releasing hormone receptor (Homo sapiens) (UniProt P34981); assay: qHTS for Small Molecule Agonists and Allosteric Enhancers of Human TRH Receptor: Validation Screen for Agonists (AID 493127;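 active = calcium activation more than 3 SD above the typical response in the agonist read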); conditions: TRH receptor agonist cell assay; at 2 µM; stronger effect = higher value
In short: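 TRHR cells loaded with fluo-8 calcium dye; FDSS kinetic fluorescence (Ex 480/Em 530) read at 1 s/cycle after 23 nL compound addition. Agonist-mode calcium response recorded before the 10 nM TRH (EC20) addition.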

[14] = target: D(1A) dopamine receptor (Homo sapiens) (UniProt P21728); assay: HTS Assay for Allosteric Agonists of the Human D1 Dopamine Receptor: Primary Screen for Agonists (AID 488981)
In short: as §1

[15] = target: D(1A) dopamine receptor (Homo sapiens) (UniProt P21728); assay: HTS Assay for Allosteric Agonists of the Human D1 Dopamine Receptor: Primary Screen for Antagonists (AID 488983);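 also: calcium flux response to an EC80 dopamine challenge measured with no-wash dye; nearly all actives have a fitted effect of over 65% in size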
In short: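 Tetracycline-induced HEK293 T-REx D1 line, force-coupled to calcium flux, read with no-wash calcium dye. Compound added after 10 s baseline, read 180 s for agonism, then EC80 dopamine added and read a further 180 s.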

[16] = target: Thioredoxin reductase 1, cytoplasmic (Rattus norvegicus) (UniProt O89049); assay: qHTS Assay for Inhibitors of Mammalian Selenoprotein Thioredoxin Reductase 1 (TrxR1) (AID 488773); conditions: Potency: inhibition;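 also: drop in NADPH fluorescence over an 8 min run after selenite addition; series mostly up to about 57 µM; nearly all actives have a fitted effect of over 40% in size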
In short: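 Steps: enzyme (90 nM) plus NADPH (400 uM final), 5 min at ~22 deg C; compound added, 15 min; selenite (400 uM final) added; fluorescence followed for 8 min. Concentration-response curves derived from the normalized delta values.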

[17] = target: Thyrotropin receptor (Homo sapiens) (UniProt P16473); assay: qHTS Assay for Antagonists of the Thyroid Stimulating Hormone Receptor (AID 488980); also: series mostly up to about 58 µM
In short: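 TSHR-HEK293 cells; 70 uM RO 20-1724 PDE inhibitor; compound + EC80 TSH (4 nM final); anti-cAMP cryptate antibody/cAMP-d2 in lysis buffer, 30 min RT; HTRF 665/620 nm read.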

[18] = target: ATPase family AAA domain-containing protein 5 (Homo sapiens) (UniProt Q96QE3); assay: Validation screen for small molecules that inhibit ELG1-dependent DNA repair in human embryonic kidney (HEK293T) cells expressing luciferase-tagged ELG1 (AID 493107);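 also: cells co-treated with the DNA-damaging agent 5-fluorouridine alongside compound; series mostly up to about 46 µM; inhibitors lower the ELG1-luciferase luminescence signal; nearly all actives have a fitted effect of over 70% in size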
In short: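 HEK293T cells expressing luciferase-tagged ELG1, 2,000 per well, treated with 5-fluorouridine plus compound for 16 h at 37 C. ONE-Glo luminescence after 30 min at room temperature reports ELG1 reporter level.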

Chain of D(1A) dopamine receptor (Homo sapiens) (P21728 whole entry, looked up): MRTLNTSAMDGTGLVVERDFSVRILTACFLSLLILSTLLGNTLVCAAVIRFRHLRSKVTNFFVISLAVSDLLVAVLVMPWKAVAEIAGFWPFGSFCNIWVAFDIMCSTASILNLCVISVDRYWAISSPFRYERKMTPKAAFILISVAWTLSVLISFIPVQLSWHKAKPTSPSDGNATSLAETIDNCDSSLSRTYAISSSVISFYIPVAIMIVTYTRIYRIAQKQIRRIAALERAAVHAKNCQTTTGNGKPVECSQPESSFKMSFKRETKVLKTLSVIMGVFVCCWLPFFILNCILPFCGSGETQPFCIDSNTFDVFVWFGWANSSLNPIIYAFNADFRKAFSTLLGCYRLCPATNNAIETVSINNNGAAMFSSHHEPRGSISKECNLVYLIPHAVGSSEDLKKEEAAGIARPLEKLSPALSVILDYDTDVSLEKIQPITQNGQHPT
Chain of Thyrotropin receptor (Homo sapiens) (P16473 whole entry, looked up): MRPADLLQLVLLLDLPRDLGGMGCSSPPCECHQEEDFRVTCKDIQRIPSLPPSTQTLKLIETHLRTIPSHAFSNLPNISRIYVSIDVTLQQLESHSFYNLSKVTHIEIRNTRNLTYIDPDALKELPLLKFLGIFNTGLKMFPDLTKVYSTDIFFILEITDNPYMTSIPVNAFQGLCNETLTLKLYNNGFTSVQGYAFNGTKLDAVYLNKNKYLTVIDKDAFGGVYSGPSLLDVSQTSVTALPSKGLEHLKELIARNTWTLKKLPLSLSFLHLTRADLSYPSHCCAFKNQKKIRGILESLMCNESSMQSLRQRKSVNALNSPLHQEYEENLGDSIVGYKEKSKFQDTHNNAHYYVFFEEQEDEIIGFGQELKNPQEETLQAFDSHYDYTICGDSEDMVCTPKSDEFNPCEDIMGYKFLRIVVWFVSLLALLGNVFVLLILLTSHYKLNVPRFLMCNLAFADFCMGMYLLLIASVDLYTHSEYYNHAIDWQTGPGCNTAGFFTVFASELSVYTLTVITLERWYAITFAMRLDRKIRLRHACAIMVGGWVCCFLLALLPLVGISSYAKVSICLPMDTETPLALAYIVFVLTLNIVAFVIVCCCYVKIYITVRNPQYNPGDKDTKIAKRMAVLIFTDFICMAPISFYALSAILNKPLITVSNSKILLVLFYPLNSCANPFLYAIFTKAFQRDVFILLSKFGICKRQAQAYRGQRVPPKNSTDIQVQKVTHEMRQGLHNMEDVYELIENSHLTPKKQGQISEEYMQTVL
Chain of ATPase family AAA domain-containing protein 5 (Homo sapiens) (Q96QE3 whole entry, looked up, the tested form may be a part): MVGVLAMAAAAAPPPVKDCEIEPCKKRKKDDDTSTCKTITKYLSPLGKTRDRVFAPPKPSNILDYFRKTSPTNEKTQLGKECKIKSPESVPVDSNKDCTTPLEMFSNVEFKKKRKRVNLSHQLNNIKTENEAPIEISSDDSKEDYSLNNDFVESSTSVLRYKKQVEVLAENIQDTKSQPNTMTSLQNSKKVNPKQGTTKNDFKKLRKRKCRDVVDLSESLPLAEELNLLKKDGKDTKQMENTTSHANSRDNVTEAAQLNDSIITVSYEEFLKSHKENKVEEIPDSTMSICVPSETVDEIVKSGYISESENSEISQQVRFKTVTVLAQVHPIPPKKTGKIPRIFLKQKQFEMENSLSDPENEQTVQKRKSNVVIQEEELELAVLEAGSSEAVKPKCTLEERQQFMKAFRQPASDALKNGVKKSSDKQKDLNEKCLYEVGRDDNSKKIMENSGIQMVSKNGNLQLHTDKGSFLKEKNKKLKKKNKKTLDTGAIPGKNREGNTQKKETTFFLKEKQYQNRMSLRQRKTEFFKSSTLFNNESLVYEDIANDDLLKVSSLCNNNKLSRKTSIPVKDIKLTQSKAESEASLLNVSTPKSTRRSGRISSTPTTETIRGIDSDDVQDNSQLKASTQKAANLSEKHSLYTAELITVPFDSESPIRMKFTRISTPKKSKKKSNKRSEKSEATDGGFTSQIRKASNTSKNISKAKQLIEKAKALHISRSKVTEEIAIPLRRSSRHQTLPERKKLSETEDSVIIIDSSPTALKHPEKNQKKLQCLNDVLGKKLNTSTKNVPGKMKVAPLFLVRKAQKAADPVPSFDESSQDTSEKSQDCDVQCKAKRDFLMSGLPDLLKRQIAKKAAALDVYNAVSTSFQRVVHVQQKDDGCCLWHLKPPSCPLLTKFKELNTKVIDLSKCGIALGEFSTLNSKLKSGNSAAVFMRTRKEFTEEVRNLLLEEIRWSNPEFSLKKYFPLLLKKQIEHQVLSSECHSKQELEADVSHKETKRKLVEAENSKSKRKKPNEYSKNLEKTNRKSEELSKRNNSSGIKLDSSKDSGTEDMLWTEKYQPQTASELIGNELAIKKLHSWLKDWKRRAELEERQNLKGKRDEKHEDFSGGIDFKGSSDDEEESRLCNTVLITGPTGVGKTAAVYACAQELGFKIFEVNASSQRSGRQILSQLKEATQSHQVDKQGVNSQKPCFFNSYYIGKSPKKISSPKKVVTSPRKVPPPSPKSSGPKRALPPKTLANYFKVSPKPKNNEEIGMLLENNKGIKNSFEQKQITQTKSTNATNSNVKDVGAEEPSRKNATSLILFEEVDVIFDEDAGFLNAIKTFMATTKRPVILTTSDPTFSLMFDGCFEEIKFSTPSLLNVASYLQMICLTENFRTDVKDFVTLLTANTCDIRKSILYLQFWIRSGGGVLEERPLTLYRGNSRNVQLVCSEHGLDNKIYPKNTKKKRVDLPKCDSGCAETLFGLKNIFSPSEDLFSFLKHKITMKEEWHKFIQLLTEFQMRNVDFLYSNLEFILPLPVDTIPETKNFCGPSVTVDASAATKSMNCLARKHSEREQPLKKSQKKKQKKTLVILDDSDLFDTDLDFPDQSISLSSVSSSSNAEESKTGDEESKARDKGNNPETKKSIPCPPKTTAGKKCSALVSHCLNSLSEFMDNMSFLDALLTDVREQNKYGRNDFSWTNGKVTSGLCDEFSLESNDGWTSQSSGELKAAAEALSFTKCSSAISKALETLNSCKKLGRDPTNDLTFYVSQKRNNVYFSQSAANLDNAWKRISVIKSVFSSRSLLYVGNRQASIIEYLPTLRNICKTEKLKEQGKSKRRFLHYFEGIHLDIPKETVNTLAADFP
Chain of Transient receptor potential cation channel subfamily V member 1 (Homo sapiens) (Q8NER1 whole entry, looked up): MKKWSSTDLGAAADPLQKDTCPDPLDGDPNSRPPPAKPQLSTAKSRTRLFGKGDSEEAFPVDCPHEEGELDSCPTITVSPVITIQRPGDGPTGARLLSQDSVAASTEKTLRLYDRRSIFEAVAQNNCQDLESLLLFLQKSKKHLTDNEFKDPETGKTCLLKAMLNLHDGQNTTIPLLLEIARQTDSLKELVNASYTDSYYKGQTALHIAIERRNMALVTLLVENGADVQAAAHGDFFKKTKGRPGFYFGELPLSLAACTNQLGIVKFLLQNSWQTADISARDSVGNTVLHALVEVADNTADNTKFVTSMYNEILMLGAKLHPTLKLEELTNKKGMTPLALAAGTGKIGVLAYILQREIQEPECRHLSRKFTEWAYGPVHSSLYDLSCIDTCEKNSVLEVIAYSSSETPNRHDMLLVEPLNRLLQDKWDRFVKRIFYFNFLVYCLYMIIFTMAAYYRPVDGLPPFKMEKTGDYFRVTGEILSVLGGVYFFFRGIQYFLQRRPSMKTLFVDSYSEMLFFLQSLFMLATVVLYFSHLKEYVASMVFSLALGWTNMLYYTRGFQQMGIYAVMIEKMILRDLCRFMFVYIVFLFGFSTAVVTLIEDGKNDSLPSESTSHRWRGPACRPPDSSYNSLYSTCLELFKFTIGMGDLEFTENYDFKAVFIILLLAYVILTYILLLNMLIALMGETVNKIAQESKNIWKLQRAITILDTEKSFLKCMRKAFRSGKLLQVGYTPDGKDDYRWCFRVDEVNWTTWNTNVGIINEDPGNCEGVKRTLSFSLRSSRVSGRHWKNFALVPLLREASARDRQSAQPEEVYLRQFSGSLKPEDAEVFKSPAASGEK
Chain of Flap endonuclease 1 (Homo sapiens) (P39748 whole entry, looked up): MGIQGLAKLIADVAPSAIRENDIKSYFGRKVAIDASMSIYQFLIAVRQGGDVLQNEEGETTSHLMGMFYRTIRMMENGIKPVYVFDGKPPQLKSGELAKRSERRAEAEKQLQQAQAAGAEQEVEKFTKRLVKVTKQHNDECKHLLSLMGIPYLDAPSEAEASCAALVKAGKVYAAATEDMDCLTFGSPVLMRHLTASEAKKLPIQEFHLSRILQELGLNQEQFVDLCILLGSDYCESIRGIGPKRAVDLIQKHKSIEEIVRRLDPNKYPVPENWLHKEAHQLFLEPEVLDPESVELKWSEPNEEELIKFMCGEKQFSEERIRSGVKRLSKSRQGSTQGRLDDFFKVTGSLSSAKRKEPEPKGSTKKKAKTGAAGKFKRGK
Chain of Chromobox protein homolog 1 (Homo sapiens) (P83916 whole entry, looked up): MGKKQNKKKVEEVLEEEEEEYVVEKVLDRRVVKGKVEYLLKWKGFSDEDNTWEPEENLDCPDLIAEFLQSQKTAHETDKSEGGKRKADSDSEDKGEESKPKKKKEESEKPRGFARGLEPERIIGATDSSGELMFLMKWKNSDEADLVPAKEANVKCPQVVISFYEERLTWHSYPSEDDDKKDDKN
Chain of Thyrotropin-releasing hormone receptor (Homo sapiens) (P34981 whole entry, looked up): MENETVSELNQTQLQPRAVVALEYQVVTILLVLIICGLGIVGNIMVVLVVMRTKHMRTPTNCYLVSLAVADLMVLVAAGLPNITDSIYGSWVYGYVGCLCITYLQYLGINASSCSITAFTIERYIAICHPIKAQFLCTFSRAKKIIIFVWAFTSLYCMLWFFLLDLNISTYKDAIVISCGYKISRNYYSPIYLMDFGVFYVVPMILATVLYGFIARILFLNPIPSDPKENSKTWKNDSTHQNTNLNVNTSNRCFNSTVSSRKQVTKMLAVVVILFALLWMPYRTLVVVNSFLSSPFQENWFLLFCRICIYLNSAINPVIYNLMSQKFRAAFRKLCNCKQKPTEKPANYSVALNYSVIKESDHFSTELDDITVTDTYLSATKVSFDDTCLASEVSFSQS

Row | SMILES | outcome [1] | Potency [2] | Potency [3] | Potency [4] | outcome [5] | Potency [6] | Potency [7] | Potency [8] | outcome [9] | outcome [10] | Potency [11] | Potency [12] | activation [13] | Potency [14] | Potency [15] | Potency [16] | outcome [17] | Potency [18]
1 | CC(C)(C)c1cc(/C=C(\C#N)C(N)=S)cc(C(C)(C)C)c1O | inactive | inactive | 9.28 µM (active) | 8.28 µM (active) | inactive | inactive | 11.2 µM (active) | 11.2 µM (active) | inactive | inactive | inactive | inactive | 10.6% (inactive) |  |  |  |  | 
2 | CCC1(O)CC2CN(CCc3c([nH]c4ccccc34)[C@@](C(=O)OC)(c3cc4c(cc3OC)N(C)C3[C@]45CCN4CC=C[C@@](CC)([C@@H](OC(C)=O)[C@]3(O)C(=O)OC)[C@H]45)C2)C1 (stereo not given in full) | inactive | inactive | 0.522 µM (active) | 0.586 µM (active) |  | inactive | inactive |  | inactive | inactive | inactive |  | -0.125% (inactive) | inactive | inactive |  |  | 
3 | NC1C=CC=C(C(=O)O)C1 (stereo not given) | inactive | inactive |  | inactive | inactive | inactive | inactive | inactive | inactive | inactive | inactive |  | -0.125% (inactive) | inactive | inactive | inactive | inactive | inactive
4 | Nc1nc2ccc(Cl)cc2c2nc(-c3ccco3)nn12 | inactive | inactive | inactive | inactive | inactive |  |  | inactive | inactive | inactive |  |  |  | inactive |  |  | inactive | 
5 | CCCCOc1cc(CC2CNC(=O)N2)ccc1OC (stereo not given) | inactive | inactive |  | inactive | inactive | inactive | inactive | inactive | inactive | inactive | inactive | inactive | 0.75% (inactive) | inactive | inactive | inactive |  | inactive
6 | CCCC(=O)NCCc1c2n(c3ccc(OC)cc13)CCCc1ccccc1-2 | inactive | inactive |  | inactive | inactive | inactive | 28.2 µM (active) | 35.5 µM (active) | inactive | inactive | inactive | inactive | -9.25% (inactive) | inactive | inactive | inactive | inactive | 
7 | CC(=O)NCCc1c[nH]c2ccc(O)cc12 | inactive | inactive | inactive |  | inactive | inactive | inactive | inactive | inactive | inactive | inactive | inactive | 1.31% (inactive) | inactive | inactive | inactive | inactive | inactive
8 | O=C(OCCN1CCOCC1)C1(c2ccccc2)CCCCC1 | inactive | inactive | inactive |  | inactive | inactive | inactive | inactive | inactive | inactive | inactive | inactive | -4.62% (inactive) | inactive | inactive | inactive | inactive | inactive
9 | O=c1[nH]c(=O)c2nc3ccccc3nc2[nH]1 | inactive | inactive | inactive | inactive | inactive |  | inactive | inactive | inactive | inactive | inactive | inactive |  | inactive | inactive |  | inactive | 
10 | COc1ccccc1N1CCN(CCN(C(=O)c2ccc(F)cc2)c2ccccn2)CC1 | inactive | inactive | inactive |  | inactive | inactive | inactive |  | inactive | inactive | inactive | inactive | 0.312% (inactive) | inactive |  |  | inactive | 
11 | CCCCCCCCCCCCCCSCC(=O)O | inactive | inactive |  | inactive | inactive | inactive | 31.6 µM (active) and inactive | 50.1 µM (active) | inactive | inactive | inactive | inactive | 0.688% (inactive) | inactive | inactive | inactive | inactive | inactive
12 | COc1ccc(-c2ccc(N)[n+](CCCC(=O)O)n2)cc1 | inactive | inactive |  | inactive | inactive | inactive | inactive | inactive | inactive | inactive | inactive | inactive |  |  | inactive | inactive | inactive | inactive
13 | Cn1c(=O)c2c(nc(/C=C/c3cccc(Cl)c3)n2C)n(C)c1=O | inactive | inactive | inactive | inactive | inactive |  | inactive | inactive | inactive | inactive | inactive | inactive |  | inactive |  | inactive |  | inactive
